The results in this text go back to PubChem BioAssay (EPA / NIEHS).

Records with an inconclusive call do not appear. Some compounds were tested as several samples or in several runs, with calls that do not always agree. Calls of active or inactive are those of the source. Rule for the calls: active = hit-call score of the fitted dose curve at least 0.9, where 1 is the maximum; inconclusive = response in the unintended direction; inactive = score below 0.9.

The test can be described thus: TOX21_p53_BLA_p5_viability: Viability Assessment in the Tox21 HCT-116 p53 Agonism Beta-lactamase Assay, Phase 5 (AID 2283600). The text has this:
TOX21_p53_BLA_p5 is a cell-based, single-readout assay that uses HCT116, a human intestinal cell line, […] in a 1536-well plate.TOX21_p53_BLA_p5_viability is an assay readout measuring cellular ATP content and detected with CellTiter-Glo Luciferase-coupled ATP quantitation.TOX21_p53_BLA_p5_viability used a type of viability reporter where loss-of-signal activity can be used to understand changes in the cell viability. Furthermore, this assay endpoint can be referred to as a secondary readout, because this assay has produced multiple assay endpoints where this one serves a viability function. To generalize the intended target to other relatable targets, this assay endpoint is annotated to the cell cycle intended target family, where the subfamily is cytotoxicity.
Thawing Method: Place 14 mL of pre-warmed thaw medium into a 15 mL of conical tub. Remove the vial of cells to be thawed from liquid nitrogen and thaw rapidly by placing at 37C in a water bath with gentle agitation for 1-2 minutes. Decontaminate the vial by wiping with 70% ethanol before opening in a biological safety cabinet. Transfer the vial contents drop-wise into 14 mL of thaw medium in a sterile 15-mL conical tub. Centrifuge cells at 900 rpm for 4 minutes and resuspend in thaw medium. Transfer contents to the T75 tissue culture flask containing Thaw Medium and place flask in a humidified 37C/5% CO2 incubator. Switch to growth medium at first passage.Propagation Method: Aspirate medium, rinse once in DPBS, add 0.25% Trypsin/EDTA and swirl to coat the cell evenly. Add an equal volume of Growth Medium to inactivate Trypsin after 2-3 minutes incubation at 37C. Centrifuge cells at 900 rpm for 4 minutes and resuspend in growth medium. Cell should be passage or fed at least twice a week.Assay Protocol: Harvest cells from culture in growth medium and resuspend in assay medium. 2.2 Dispense 4000 cells/5 uL/well into 1536-well black/clear bottom plates using a Multidrop dispenser. After the cells were incubated at 37C for 5 hours, 23 nL of compounds dissolved in DMSO were transferred to the assay plate by a PinTool resulting in a 217-fold dilution. Incubate the plates for 16 hours at 37C, 5% CO2. Add 1 uL of 6X LiveBLAzer FRET B/G (CCF4-AM) Substrate Mixture to each well using a BioRAPTR dispenser and incubate the plates at room temperature for 2 hours. Measure fluorescence intensity at 460 and 530 nm emission and 405 nm excitation by an Envision detector. Data is expressed as the ratio of 460nm/530nm emissions. Add 4 uL of Cell-titer Glo to each well using BioRAPTR and incubate the plates at room temperature for […]. For cell viability readout that measures cytotoxicity, 4 ul/well of CellTiter-Glo reagent was added into the assay plates using a Flying Reagent Dispenser. After 30 min incubation at room temperature, the luminescence intensity in the plates was measured using a ViewLux plate reader.
For `O=C(O)c1cc(O)c2ccccc2c1O`, the call was inactive.

Turning to `Nc1ccc(C(=O)O)cc1`, the compound was called inactive.

Turning to `CCC(C)(O)CCCC(C)C` (stereo not given), the result was inactive.

Take `CCOC(=O)/C=C\C(=O)OCC`: the compound was called inactive.

With `COC(=O)CC(C)CCC=C(C)C` (stereo not given), the call was inactive.

Turning to `CC1(C)[C@@H]2CC[C@@]1(C)C(=O)C2`, the result was inactive.

As for `CCCCC(CC)COC(=O)/C=C/c1ccc(OC)cc1` (stereo not given), the compound was called inactive.

In the case of `COc1ccc(C(=O)c2ccccc2)c(O)c1`, the compound was classed as inactive.

For `Cc1ccc([N+](=O)[O-])cc1N`, the result was inactive.

For the compound `CCCCCCC=O`, the compound was called inactive.

Regarding `CCCCC/C=C\C/C=C\CCCCCCCC(=O)O`, the outcome was inactive and the concentration at half-maximal activity (AC50) is 80.5 µM (active).

With `Cc1noc(NS(=O)(=O)c2ccc(N)cc2)c1C`, the outcome was inactive.

For the compound `CO[Si](CCCS)(OC)OC`, the outcome was inactive.

As for `C=C[C@@]1(C)CC(=O)[C@]2(O)[C@@]3(C)[C@@H](O)CCC(C)(C)[C@@H]3[C@H](O)[C@H](OC(C)=O)[C@@]2(C)O1`, the call was inactive.

With `CC(C)(C)NC(=O)[C@H]1CC[C@H]2[C@@H]3CC[C@H]4NC(=O)C=C[C@]4(C)[C@H]3CC[C@]12C`, the compound was classed as inactive.

In the case of `CC1C(C)(C)C2=C(C(=O)CCC2)C1(C)C` (stereo not given), the outcome was inactive.

As to `C/C=C/C=C/CCCCCCCO`, the compound was classed as inactive.

On to `C=C(C)C(=O)OCC(O)COc1ccc(C(C)(C)c2ccc(OCC(O)COC(=O)C(=C)C)cc2)cc1` (stereo not given), for which the result was inactive.

For the compound `Cc1cc(C)n(CO)n1`, the result was inactive.

As for `O=C(O)CC(C(=O)O)S(=O)(=O)O` (stereo not given), the outcome was inactive.

Consider `CC1OC(=O)C(C)OC1=O` (stereo not given), for which the compound was classed as inactive.

As for `CCCCOCC(C)O` (stereo not given), the call was inactive.

`CCCCNS(=O)(=O)c1ccccc1`: the call was inactive.

Turning to `CCCCOCCOC(=O)COc1ccc(Cl)cc1Cl`, the call was inactive.

Regarding `CCCCCCCCCCCCCCCCCCOS(=O)(=O)O`, the compound was called inactive.

With `C=Cc1ccc(OC(C)=O)cc1`, the outcome was inactive.

In the case of `CC1CC(=O)CC(C)(C)C1` (stereo not given), the call was inactive.

Turning to `CC(C)=CCl`, the result was inactive.

On to `CC(C)[N+](C)(CCOC(=O)C1c2ccccc2Oc2ccccc21)C(C)C`, for which the result was inactive.

For the compound `O=C(OCc1ccccc1)c1ccc(O)cc1`, the call was inactive.

As to `CN(C)c1ccc2nc3ccc(=[N+](C)C)cc-3sc2c1`, the compound was called inactive.

Turning to `COC(C=C(C)CCC=C(C)C)OC`, the compound was classed as inactive.

Consider `CCC1COC(=O)O1` (stereo not given), for which the compound was classed as inactive.

In the case of `Oc1c(Cl)cc(Cl)c(Cl)c1Cl`, the compound was classed as inactive.

For the compound `CC(=O)OC(C)c1ccccc1` (stereo not given), the call was inactive.

For `Cc1c(C(=O)c2c[nH]n(C)c2=O)ccc(S(C)(=O)=O)c1C1=NOCC1`, the compound was called inactive.

As for `CC1=CC=C(C(C)C)CC1`, the outcome was inactive.

On to `CC(C)CC(=O)OCc1ccccc1`, for which the compound was classed as inactive.

Take `CCCCc1ccc(Cl)cc1`: the call was inactive.
